# Results published in ChEMBL document CHEMBL3988442, “University of Dundee, Small-Polar-MMV Screening Library” (2021).
# The whole screen tested about 48,000 compounds, of which about 13,000 (27%) showed an effect of 50% or more. Some of the results follow.
# Test system: Wolbachia pipientis
# Assay: Anti-Wolbachia Cell-Based Screen
# Type: functional
# Parameters: scale not given: in the data most compounds retested in dose-response had high values
# Settings: 5 µM
row,Structure (SMILES),Percent Effect [%]
1,CCOc1cccc(C2CC(=O)NCc3nc(N(C)C)sc32)c1 (centres undefined),5.085
2,CNc1nc(N2CCC3(CCCNC3=O)C2)nc2c1CCC2 (centres undefined),-0.1969
3,CCN1CCN(C(=O)CCC2CCN(C(C)CSC)CC2)CC1 (centres undefined),2.757
4,CC(=O)N1N=C(c2cccs2)OC1C(=O)NCc1ccc(C)o1 (centres undefined),124.5
5,COc1ccc(Cl)cc1CS(=O)(=O)Cc1cc(C)on1,6.419
6,COCCN1CC(=O)c2sc(NCc3ccccc3)nc2C1,105.3
7,COc1cc(F)ccc1C(C(=O)O)N1CCN(C2CCCCC2)CC1 (centres undefined),-11.47
8,O=C(c1cscn1)N1CC[C@H]2C[C@H](c3nnc(C4CC4)o3)O[C@@H]2C1,101.5
9,Cc1cccc2c1OCCC2NCc1c(C)nn(C)c1N(C)C (centres undefined),-23.23
10,CC(C)(C)CN(CCC#N)C(=O)Nc1cccc(N2CCNC2=O)c1,7.726
11,CCN(CC)S(=O)(=O)c1ccc(NC(=O)C(C)(C)C)cc1,-6.648
12,COc1cccc(CN2CCC3(COCc4cnc(N(C)C)nc43)C2)c1.O=C(O)C(F)(F)F (centres undefined),-4.622
13,O=C(O)C(F)(F)F.O=C(O)C(F)(F)F.c1cncc(-c2ccc3c(c2)CCC32CCN(Cc3nccs3)CC2)c1,11.05
14,Cc1cccnc1[C@H](C)NC(=O)c1cccc(CC2CCNCC2)c1,-20.86
15,COc1ccc(C2C3=C(CCCC3=O)Nc3nc(SC)nc(N)c32)cc1 (centres undefined),12.57
16,Cc1n[nH]c(C)c1NC(=O)CN1CCCC(CNC(=O)C(C)(C)C)C1 (centres undefined),3.245
17,CN(C)C(=O)C1(CCCc2ccncc2)CCCN1 (centres undefined),-8.359
18,CN(C)CCNc1cc(-c2ncccn2)c2cc[nH]c2n1,-0.2256
19,Cc1nc(CNC(C(=O)N2CCOCC2)C(C)C)no1 (centres undefined),-7.712
20,COc1ccccc1OC1CN(C(=O)Cc2c(C)nc(C)[nH]c2=O)C1,-23.21
21,CN(C)C(=O)C1(C)CN(Cc2cn(C)c3ccc(F)cc23)CCO1 (centres undefined),142.1
22,Cc1nn(C)c(C)c1CCC(=O)OCC(=O)N1CCc2sccc2C1,-1.071

row,Structure (SMILES),Percent Effect [%]
1,Cc1cncc(C2CCN(Cc3cccn3C)CC2)n1,121.9
2,CC(C)CCc1nc(CNCC2CN(C)CCO2)cs1 (centres undefined),94.45
3,COc1ccc(CNC[C@H]2COCc3nc4cc(F)ccc4n32)cn1,2.56
4,Cl.c1cnc(Nc2cc(CCC3CCCNC3)ccn2)cn1 (centres undefined),75.77
5,COCC(=O)NC1CCCN(c2ccc(C)cc2)C1=O (centres undefined),11.31
6,CC(C)(C)OC(=O)NCC1CCCCN1Cc1ccncc1 (centres undefined),-3.492
7,COc1cc(-c2nc(N)n[nH]2)cc(OC)c1OC,107.9
8,CCC(O)CN1CCN(C(=O)c2cc3ccccc3n2CC)CC1 (centres undefined),81.21
9,COc1ccc(OC2CCN(Cc3ccn(C)c(=O)c3)CC2)cc1,90.95
10,Cc1cnc(NS(=O)(=O)c2cccc(C#N)c2)s1,-4.999
11,Fc1cnc(N2C[C@@H]3C[C@@H](c4nc(C5CC5)cs4)O[C@@H]3C2)nc1.O=C(O)C(F)(F)F,94.12
12,O=C(CCOc1cccc(F)c1)N1CCCC(n2cncn2)C1 (centres undefined),-0.888
13,COc1cc(CNC(=O)C2CC(=O)N(C(C)C)C2)ccn1 (centres undefined),-0.8085
14,CNS(=O)(=O)c1cc(C(=O)N(C)Cc2sccc2C)c(C)o1,-10.4
15,Cc1cc(C2CCCN(CCCNS(C)(=O)=O)C2)n[nH]1 (centres undefined),-11.22
16,CCC[C@H]1CN(C2CCOCC2)C[C@@H]1NC(=O)CCn1ccnc1C,0.5076
17,O=C(C[C@H]1[C@H]2CN(Cc3ccsc3)C[C@@H]12)N1CCCC1.O=C(O)C(F)(F)F,-30.77
18,CN1CCN(C2CCN(CCCOc3ccc(F)cc3)CC2)C1=O,81.83
19,CCC1=NN2C(=N)/C(=C\c3cccn3-c3cccc(Cl)c3)C(=O)N=C2S1,116.1
20,COCc1nc(CN2C(=O)OC[C@@H]2C(C)C)no1,7.812
21,CS(=O)(=O)N1CCOCC2(CN(Cc3nccs3)CCO2)C1.O=C(O)C(F)(F)F (centres undefined),6.136
22,CCc1nccc(CN2CCC(CNC(=O)c3occc3C)C2)n1 (centres undefined),-2.673

row,Structure (SMILES),Percent Effect [%]
1,CCC(=O)N1CCC(c2nc(N3CCCC3)ncc2S(C)(=O)=O)CC1,99.88
2,Cc1ccc(CNC2CCCc3c2cnn3C)s1.Cl (centres undefined),1.48
3,Cc1ncc2c(n1)CN(CC(=O)N1CCc3sccc3C1)CC2,-8.865
4,Cc1cc(C)c2nc(CN3CCC(CN)C3)cc(O)c2c1 (centres undefined),-17.01
5,CC(C)n1c(C2CCCN(CC(N)=O)C2)nc2ccccc21 (centres undefined),-123.1
6,O=S(=O)(C1CC1)N1CCC2(COCc3cnc(N4CCOCC4)nc32)C1 (centres undefined),-0.8991
7,Cc1cc(Cn2cc(C#N)c(=O)c3ccccc32)on1,-11.07
8,CCC(NC(=O)c1ccc2[nH]ccc2c1)C(=O)N1CCOCC1 (centres undefined),6.827
9,CCS(=O)(=O)c1ccc(NCc2csc(C(C)C)n2)cc1,5.353
10,Cc1ccc2c(c1)N(C(=O)c1c[nH]c(C)cc1=O)CC(C)O2 (centres undefined),67.22
11,COc1ccc(CNC(C)c2cnn(C)c2)cc1OC1CCCC1 (centres undefined),106.9
12,C[C@H](c1ccc(F)cc1)n1c(C2CCN(C)CC2)n[nH]c1=O,-149.6
13,Cc1ccsc1C(Cc1ccccc1)NC(=O)CSCC(N)=O (centres undefined),-6.461
14,CSCCC(=O)N1CCN(CC(C)(C)O)CC1,-39.31
15,CNC(=O)C1Cn2ccnc2C2(CCN(c3ccc(C)nn3)CC2)O1 (centres undefined),1.376
16,CCCc1ccc(C(=O)N2Cc3c(Cn4ccnc4)nn(C)c3C2)cc1.O=CO,-14.37
17,O=C(Nc1cccnc1)c1noc2c1CN(S(=O)(=O)C1CC1)CC2,3.652
18,O=C(C1CCCC1)N1CCOC(c2nc(-c3ncccn3)no2)C1 (centres undefined),90.83
19,CCOc1ncccc1CNC(=O)N1CCCC1c1ccncc1 (centres undefined),0.3129
20,CC(C(=O)Nc1cccc(C(F)(F)F)c1)N(C)CCN1CCOCC1 (centres undefined),-13.73
21,COc1ccc(C(=O)N2CCOCC(CO)C2)cc1N1CCOCC1 (centres undefined),2.678
22,Cc1noc(CCCC(=O)NC(C)c2cn(-c3ccccc3)nn2)n1 (centres undefined),-6.671

row,Structure (SMILES),Percent Effect [%]
1,CS(=O)(=O)NCC1CCCN(C(=O)c2ccc3c(c2)CCCC3)C1 (centres undefined),4.156
2,Cc1nccc(N2CCC(=O)N(CC3CC3)C(C(C)C)C2)n1 (centres undefined),-7.894
3,CN(C)C(=O)N1CCC2(CCCN(c3ncccn3)C2)C1.O=C(O)C(F)(F)F (centres undefined),113.7
4,O=C(Nc1ccccc1OCC1CCCCO1)c1ccc(O)nc1 (centres undefined),2.227
5,COCC(=O)N1CCCC(c2cccc(-n3ccnc3)n2)C1 (centres undefined),83.17
6,CN(Cc1nnc2ccccn12)C(=O)CCC1CCCC1,-7.535
7,CCN(CC(C)C#N)C(=O)CNc1ccc(F)c(C)c1 (centres undefined),98.55
8,Cc1occc(=O)c1OCc1noc(C(=O)NC2CCCC2)n1,110.2
9,Cc1cc(NC(=O)N(CC2CCOC2)C2CC2)no1 (centres undefined),-8.865
10,Cc1cccc(CN2Cc3[nH]nc(COCc4nccs4)c3C2)n1.O=C(O)C(F)(F)F,-5.307
11,Cc1nn(C)c(N(C)C)c1CNCC(O)COc1ccccc1.Cl (centres undefined),-3.331
12,COc1ccc(Cl)cc1-n1c(COC(C)C)n[nH]c1=O,9.918
13,Cn1ccc(NC2CCN(C3CC3)C2=O)n1 (centres undefined),-4.974
14,O=S(=O)(NCCNc1cc(-n2cccn2)ncn1)c1cccs1,12.03
15,Cc1nc(C)n(CC2CCCN2c2ncnc3sccc23)n1 (centres undefined),103.4
16,Fc1cnc(N2CC[C@@H]3OC(COCc4cccnc4)CC[C@@H]32)nc1.O=C(O)C(F)(F)F.O=C(O)C(F)(F)F (some centres undefined),-10.65
17,Cc1nn(C)c2nc(N3CCNC(=O)C3C(C)C)sc12 (centres undefined),-3.724
18,CC(C)(Cn1cnc(-c2ccccc2)c1-c1ccco1)N1CCOCC1,0.7687
19,Cc1nn(C)c(Cl)c1C(=O)NCC1(C(N)=O)CCOCC1,99.78
20,Cc1nc(NC(=O)N(C)Cc2ccsc2)nn1C,1.412
21,CCc1nc(CN2CCCN(c3ncnc4ccsc34)CC2)no1,-84.77
22,O=C1CCN(C(=O)C2(c3ccc(F)cc3)CCCCC2)CCN1,-15.47

row,Structure (SMILES),Percent Effect [%]
1,CCc1nnsc1C(=O)N1CCCN(Cc2nccn2C)CC1,-3.239
2,Cc1csc(CN2C[C@@H]3COC[C@]3(COCC(=O)N(C)C)C2)n1.O=C(O)C(F)(F)F,103.7
3,Cc1ccsc1[C@@H]1CCN(C(=O)c2ccc(-c3cc[nH]n3)cc2)C[C@H]1O,-2.8
4,N#Cc1ccccc1CN1CCC(CN2CCOCC2)C1 (centres undefined),95.83
5,Cc1noc(C)c1CSc1nc(=O)ccn1C(C)C,-1.27
6,CN(Cc1nc2ccccc2[nH]1)C(=O)CN(C)c1ccccc1,-21.88
7,CCC(Nc1nc(C(F)(F)F)nc2ccccc12)C(=O)O (centres undefined),14.92
8,COc1cc(CCC(C)O)c(OC)c2c1OCO2 (centres undefined),17.45
9,COC(=O)CC1C(=O)NCCN1c1nc2c(s1)c(C)nn2C (centres undefined),-2.847
10,CC(C)c1nc(C2CCCN(C(=O)CCn3cncn3)C2)no1 (centres undefined),109.8
11,CCN(CC1CCOC1)S(=O)(=O)Cc1cc(Cl)ccc1OC (centres undefined),-20.98
12,O[C@@H]1C[C@@H](c2nc(-c3ccccc3)no2)N(Cc2cccnc2)C1,4.417
13,CCSc1cncc(NCc2ccc(N3CCNC(=O)C3)cc2)n1,-9.871
14,CCC(CC)c1cc(CNC(=O)N2CCC(CO)CC2)on1,3.231
15,CN(Cc1nc(-c2cccnc2)no1)C(=O)c1c2c(nn1C)CCCC2,-6.1
16,O=C(NCC(F)(F)F)c1coc(COc2cccc(F)c2)n1,-8.912
17,Cc1noc(C2CCCN(CC(=O)N3CCc4ccccc4C3)C2)n1 (centres undefined),4.147
18,Cc1cnn(CC2CC2)c1NC(=O)c1cccnc1O,-0.1453
19,CCN(C(=O)NCCc1ccccc1Cl)C(C)CS(C)(=O)=O (centres undefined),-2.563
20,COc1ccc(C(C)=O)c(OCC(=O)NC(C)c2ccc(F)cc2)c1 (centres undefined),9.317
21,CC(C(=O)N1CCCCC1)n1nc(-c2cccs2)cc(N)c1=O (centres undefined),96.7
